{"source": "PubChem BioAssay (EPA / NIEHS)", "key": {"[1]": {"target": "Peroxisome proliferator-activated receptor gamma (Homo sapiens) (UniProt P37231)", "sequence (P37231 whole entry, looked up, the tested form may be a part)": "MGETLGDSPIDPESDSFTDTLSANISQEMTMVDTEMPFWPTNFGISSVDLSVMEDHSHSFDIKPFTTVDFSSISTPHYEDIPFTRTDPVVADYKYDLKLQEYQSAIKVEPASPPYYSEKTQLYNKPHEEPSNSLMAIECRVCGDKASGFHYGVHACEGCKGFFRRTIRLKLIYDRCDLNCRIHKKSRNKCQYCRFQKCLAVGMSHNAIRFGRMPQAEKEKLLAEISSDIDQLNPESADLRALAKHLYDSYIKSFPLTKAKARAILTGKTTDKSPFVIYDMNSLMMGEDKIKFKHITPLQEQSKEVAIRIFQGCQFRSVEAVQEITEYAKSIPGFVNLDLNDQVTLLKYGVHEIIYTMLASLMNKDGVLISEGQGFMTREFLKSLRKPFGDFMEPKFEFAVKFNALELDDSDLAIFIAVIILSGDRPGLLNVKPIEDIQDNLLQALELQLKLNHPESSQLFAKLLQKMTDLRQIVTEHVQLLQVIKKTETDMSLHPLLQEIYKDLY", "assay": "OT_PPARg_PPARgSRC1_1440: Odyssey Thera (OT) 24-hour Protein-Complementation Assay for Peroxisome Proliferator-activated Receptor Gamma/ SRC-1 Co-activator (AID 2283388);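 also: nuclear to cytoplasmic ratio of reconstituted Venus YFP fluorescence in fixed imaged cells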", "outline": "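Transient HEK293T, YFP fragments 1-158/159-239 (mutant IFP1/IFP2) fused to PPARg/SRC-1; 24 h dosing; fix 4% formaldehyde, Draq5; Opera imaging 488/635 nm; N/C ratio, gain vs DMSO.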"}, "[2]": {"assay": "CEETOX_H295R_ESTRADIOL: CeeTox H295R High-throughput Steroidogenesis Assay for Estradiol (AID 2283440; active = hit-call score of the fitted dose curve at least 0.9, where 1 is the maximum; inactive = score below 0.9;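 also: estradiol secreted into medium quantified by LC-MS/MS after dansyl derivatisation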)", "conditions": "actives raise or lower the signal", "outline": "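Following OECD 456 with minor changes, H295R cells received 10 uM forskolin for 48 h and then test chemical for 48 h. Hormone output was read by HPLC-MS/MS, with cytotoxic concentrations diluted until MTT viability reached ≥70%.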"}, "[3]": {"assay": "CEETOX_H295R_ESTRONE: CeeTox H295R High-throughput Steroidogenesis Assay for Estrone (AID 2283441; active = hit-call score of the fitted dose curve at least 0.9, where 1 is the maximum; inactive = score below 0.9;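 also: estrone secreted into medium measured by LC-MS/MS after dansyl derivatization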)", "conditions": "actives raise or lower the signal", "outline": "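Forskolin-stimulated H295R cells are treated 48 h with chemical, and estrone in the medium is measured by LC-MS/MS. Activity is fitted in both directions relative to DMSO controls, with chemicals diluted until MTT viability reaches at least 70%.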"}}, "note": "Calls of active or inactive are those of the source. The calls were made as follows, unless noted: active = hit-call score of the fitted dose curve at least 0.9, where 1 is the maximum; inconclusive = response in the unintended direction; inactive = score below 0.9."}
{"smiles": "C1=CC2C3C=CC(C3)C2C1", "note": "(stereo not given)", "values": [{"measurement": "outcome", "setting": "[1]", "value": "inactive"}]}
{"smiles": "CCNCCO", "values": [{"measurement": "outcome", "setting": "[1]", "value": "inactive"}]}
{"smiles": "CCCCCC(C=O)=Cc1ccccc1", "values": [{"measurement": "outcome", "setting": "[1]", "value": "inactive"}]}
{"smiles": "CC(C=O)Cc1ccc(C(C)(C)C)cc1", "note": "(stereo not given)", "values": [{"measurement": "outcome", "setting": "[1]", "value": "inactive"}]}
{"smiles": "ON=C1CCCCC1", "values": [{"measurement": "outcome", "setting": "[1]", "value": "inactive"}]}
{"smiles": "Nc1ccccc1[N+](=O)[O-]", "values": [{"measurement": "outcome", "setting": "[1]", "value": "inactive"}]}
{"smiles": "CS(C)=O", "values": [{"measurement": "outcome", "setting": "[1]", "value": "inactive"}]}
{"smiles": "CCOc1ccccc1O", "values": [{"measurement": "outcome", "setting": "[1]", "value": "inactive"}]}
{"smiles": "CCCOCCO", "values": [{"measurement": "outcome", "setting": "[1]", "value": "inactive"}]}
{"smiles": "CCCCCCCCCC(=O)OC", "values": [{"measurement": "outcome", "setting": "[1]", "value": "inactive"}]}
{"smiles": "COC(=O)c1ccc(C)cc1C1=NC(C)(C(C)C)C(=O)N1", "note": "(stereo not given) (tested in a mixture with another compound)", "values": [{"measurement": "outcome", "setting": "[1]", "value": "inactive"}]}
{"smiles": "CCCCCCCCCCCCCCN(CCO)CCO", "values": [{"measurement": "outcome", "setting": "[1]", "value": "inactive"}]}
{"smiles": "CCCCC(CC)COC(C)=O", "note": "(stereo not given)", "values": [{"measurement": "outcome", "setting": "[1]", "value": "inactive"}]}
{"smiles": "CN1CCOCC1", "values": [{"measurement": "outcome", "setting": "[1]", "value": "inactive"}]}
{"smiles": "Clc1ccc(C(c2ccccc2Cl)C(Cl)Cl)cc1", "note": "(stereo not given)", "values": [{"measurement": "outcome", "setting": "[1]", "value": "inactive"}]}
{"smiles": "O=[N+]([O-])c1ccc(O)cc1C(F)(F)F", "values": [{"measurement": "outcome", "setting": "[1]", "value": "inactive"}]}
{"smiles": "CCC1(C)NC(=O)NC1=O", "note": "(stereo not given)", "values": [{"measurement": "outcome", "setting": "[1]", "value": "inactive"}]}
{"smiles": "O=C1NC2NC(=O)NC2N1", "note": "(stereo not given)", "values": [{"measurement": "outcome", "setting": "[1]", "value": "inactive"}]}
{"smiles": "CCCCCCCCCCCCN1CCCCCC1=O", "values": [{"measurement": "outcome", "setting": "[1]", "value": "inactive"}]}
{"smiles": "CCCC(C)=O", "values": [{"measurement": "outcome", "setting": "[1]", "value": "inactive"}]}
{"smiles": "CC1CC(O)CC(C)(C)C1", "note": "(stereo not given)", "values": [{"measurement": "outcome", "setting": "[1]", "value": "inactive"}]}
{"smiles": "CCC(=O)O[C@@H]1C[C@H]2CC[C@]1(C)C2(C)C", "values": [{"measurement": "outcome", "setting": "[1]", "value": "inactive"}]}
{"smiles": "Oc1ccc2cc(SSc3ccc4cc(O)ccc4c3)ccc2c1", "values": [{"measurement": "outcome", "setting": "[1]", "value": "inactive"}]}
{"smiles": "CC(C)CCCCCCCCCCCCCCC(=O)O", "values": [{"measurement": "outcome", "setting": "[1]", "value": "inactive"}]}
{"smiles": "OC[C@H]1O[C@@H]2O[C@H]3[C@H](O)[C@@H](O)[C@@H](O[C@H]4[C@H](O)[C@@H](O)[C@@H](O[C@H]5[C@H](O)[C@@H](O)[C@@H](O[C@H]6[C@H](O)[C@@H](O)[C@@H](O[C@H]7[C@H](O)[C@@H](O)[C@@H](O[C@H]8[C@H](O)[C@@H](O)[C@@H](O[C@H]9[C@H](O)[C@@H](O)[C@@H](O[C@H]1[C@H](O)[C@H]2O)O[C@@H]9CO)O[C@@H]8CO)O[C@@H]7CO)O[C@@H]6CO)O[C@@H]5CO)O[C@@H]4CO)O[C@@H]3CO", "values": [{"measurement": "outcome", "setting": "[1]", "value": "inactive"}]}
{"smiles": "C=C(C)[C@@H]1CC=C(C)C(=O)C1", "values": [{"measurement": "outcome", "setting": "[1]", "value": "inactive"}]}
{"smiles": "Nc1ccc2cc(S(=O)(=O)O)cc(O)c2c1N=Nc1ccccc1C(F)(F)F", "values": [{"measurement": "outcome", "setting": "[1]", "value": "inactive"}]}
{"smiles": "O=C(CC(=O)c1ccccc1)c1ccccc1", "values": [{"measurement": "outcome", "setting": "[1]", "value": "inactive"}]}
{"smiles": "C[Si](C)(C)O[Si](C)(C)C", "values": [{"measurement": "outcome", "setting": "[1]", "value": "inactive"}]}
{"smiles": "CC1CCC(C(C)C)C(O)C1", "note": "(stereo not given)", "values": [{"measurement": "outcome", "setting": "[1]", "value": "inactive"}]}
{"smiles": "CC(C)CCCCCCc1ccc(OCCOCCO)cc1", "values": [{"measurement": "outcome", "setting": "[1]", "value": "inactive"}]}
{"smiles": "CC(C)NCC(O)COc1ccc(CC(N)=O)cc1", "note": "(stereo not given)", "values": [{"measurement": "outcome", "setting": "[1]", "value": "inactive"}]}
{"smiles": "CCOC(=O)C1OC1c1ccccc1", "note": "(stereo not given)", "values": [{"measurement": "outcome", "setting": "[1]", "value": "inactive"}]}
{"smiles": "CC(C)(C)CC(C)(C)c1ccc(OCCOCC[N+](C)(C)Cc2ccccc2)cc1", "values": [{"measurement": "outcome", "setting": "[2]", "value": "inactive"}, {"measurement": "outcome", "setting": "[3]", "value": "inactive"}]}
